Data on seven compounds can be found in PubChem BioAssay (Tox21).

Inconclusive results are not listed. Activity calls are given as the source filed them. Unless noted, the call rests on the fitted dose curve; in most records, active means well fitted curve in the direction sought with a large enough effect in the repeat runs; inconclusive means weak or mixed curves; inactive means no such curve, though single readings can be large; an effect the other way counts as inactive or inconclusive.

Assay [1] is described as follows: qHTS assay to identify small molecule antagonists of the androgen receptor (AR) signaling pathway using the MDA cell line in the presence of 0.5 nM R1881 - cell viability counter screen (AID 1259242). Further: nearly all actives have a fitted effect of over 45% in size. The method in brief:
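qHTS format. MDA-kb2 (MMTV-luc, AR/GR responsive) + cpd + 0.5 nM R1881 final, 16 hr 37C/0% CO2 → CellTiter-Fluor 30 min → fluorescence intensity.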
A general note: Quantitative high-throughput screening tests each substance at several concentrations.

Assay [2] concerns the target Estrogen receptor (Homo sapiens) (UniProt P03372). Nature of the assay: qHTS assay to identify small molecule antagonists of the estrogen receptor alpha (ER-alpha) signaling pathway using the BG1 cell line in the presence of 0.1 nM 17-beta-estradiol (AID 1259244). Further: nearly all actives have a fitted effect of over 50% in size. Further: potency means the concentration at half of the fitted maximal effect. The method in brief:
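Reporter is a stably transfected luciferase under four estrogen responsive elements in VM7Luc4E2 cells expressing native full-length ER-alpha; inhibition of 0.1 nM (final) 17beta-estradiol-driven signal over 22 h is read by luminescence.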

Assay [3] in a line: qHTS assay to identify small molecule phospholipidosis (PLD) inducers (AID 1259344; active means well fitted curve in the direction sought with a large enough effect; an effect the other way counts as inactive or inconclusive). The method in brief: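 After 4 h attachment on collagen I, HepG2 cells were dosed with compound alongside LipidTOX Red, kept 24 h at 37 C, fixed, and imaged for lamellar phospholipid pits.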
Assay [4] in a line: qHTS assay to identify small molecule HDAC inhibitors (AID 1259364).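 Further: wild-type HCT-116 cells with endogenous class I/II HDAC activity; top concentration of the series differs between compounds; nearly all actives have a fitted effect of over 45% in size.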 The method, boiled down:
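Quantitative high-throughput format: overnight-seeded HCT-116 cells got compounds for 2 hr at 37C; HDAC-Glo I/II reagent added, 30 min RT, luminescence measured.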

Assay [5] can be described thus: qHTS assay to identify small molecule HDAC inhibitors - cell viability counter screen (AID 1259365). Further: series mostly up to about 92 µM; nearly all actives have a fitted effect of over 50% in size. The method in brief:
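To flag cytotoxic hits, 1,500 wild-type HCT-116 cells per well, plated the day before, receive test compounds for 2hr at 37 C before CellTiter-Glo reagent and a luminescence read.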

Assay [6] can be described thus: qHTS assay to identify small molecule agonists of the sonic hedgehog signaling (Shh) pathway - cell viability counter screen (AID 1259366). Further: nearly all actives have a fitted effect of over 50% in size. The method in brief: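 Fluorescence from CellTiter-Fluor reports live cells in this counter screen. NIH/3T3-derived Gli1-Luc reporter cells receive test compounds for 24hr at 37C; reagent goes in at 23hr.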
Assay [7] in a line: qHTS assay to identify small molecule antagonists of the sonic hedgehog signaling (Shh) pathway - cell viability counter screen (AID 1259367). Further: nearly all actives have a fitted effect of over 55% in size. The method in brief:
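Conditioned medium drove Shh signaling in 3T3 Gli1-Luc cells exposed to compounds at 37C and 5% CO2. Viability was determined from CellTiter-Fluor fluorescence, with reagent incubated 1 hr after 23 hr of treatment.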

The nature of assay [8]: qHTS assay to identify small molecule agonists of the sonic hedgehog signaling (Shh) pathway (AID 1259368; calls by dose curve;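 further: NIH/3T3-derived 3T3Gli1-Luc cells carrying a stable Gli1-driven firefly luciferase reporter; series mostly up to about 92 µM; nearly all actives have a fitted effect of over 15% in size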). The method, boiled down:
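Quantitative high-throughput format using a Gli1-driven firefly luciferase reporter line derived from NIH/3T3 cells. After a 24 hr compound treatment at 37 C and 5% CO2, luminescence reported Gli1 response element activity.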

Assay [9] is described as follows: qHTS assay to identify small molecule antagonists of the sonic hedgehog signaling (Shh) pathway (AID 1259369; calls by dose curve; further: nearly all actives have a fitted effect of over 45% in size; further: potency means the concentration at half of the fitted maximal effect). The method, boiled down:
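Stable Gli1-Luc reporter NIH/3T3 clone; quantitative HTS in stimulated mode with conditioned medium. Luminescence measured after 24hr compound treatment at 37 C.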

In assay [10] the target is Estrogen receptor beta (Homo sapiens) (UniProt Q92731). In words: qHTS assay to identify small molecule agonists of the estrogen receptor beta (ER-beta) signaling pathway (AID 1259377; active means well fitted activation curve with a large enough effect in the signal ratio in the repeat runs, not every such curve was filed as active; the % refers to the signal ratio). The method, boiled down:
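Screening used GripTite ER-beta-UAS-bla cells held in 2% charcoal-stripped FBS medium. After overnight (16 hr) compound incubation at 37C, beta-lactamase activity was detected with a FRET substrate by fluorescence.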

The target is the same in assay [11]. In words: qHTS assay to identify small molecule antagonists of the estrogen receptor beta (ER-beta) signaling pathway (AID 1259378; active means well fitted inhibition curve with a large enough effect in the signal ratio in the repeat runs, not every such curve was filed as active; the % refers to the signal ratio; further: potency means the concentration at half of the fitted maximal effect). The method in brief:
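ER-beta-UAS-bla HEK293T (GripTite) cells in 2% charcoal-stripped FBS medium were preincubated 6 hr at 37C, dosed with compound, then stimulated with 1 nM E2 (final) for 16 hr; beta-lactamase reporter read by B/G FRET fluorescence after 2 hr substrate loading.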

The nature of assay [12]: qHTS assay to identify small molecule agonists of the androgen receptor (AR) signaling pathway in the presence of an antagonist - cell viability counter screen (AID 1259379).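 Further: MDA-kb2 human breast cancer cells carrying an MMTV luciferase reporter; series mostly up to about 92 µM; nearly all actives have a fitted effect of over 25% in size.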 The method, boiled down:
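Nilutamide-containing (3.0uM final) MDA-kb2 cultures, 3,000 cells/well, were treated with compounds across 15 concentrations. After 16 hr at 37C with no CO2, cell viability was determined by CellTiter-Fluor fluorescence in the luciferase assay wells.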

Assay [13] can be described thus: qHTS assay to identify small molecule antagonists of the estrogen receptor beta (ER-beta) signaling pathway - cell viability counter screen (AID 1259382). Further: series mostly up to about 92 µM; nearly all actives have a fitted effect of over 55% in size. The method in brief:
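Viability is scored by CellTiter-Glo luminescence (30 min, room temperature) in ER-beta-UAS-bla HEK293T wells already read for reporter fluorescence. Compound exposure lasts 16 hr at 37C alongside 1nM 17-beta-estradiol in charcoal-stripped serum medium.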

In assay [14] the target is Estrogen receptor (Homo sapiens) (UniProt P03372). Nature of the assay: qHTS assay to identify small molecule agonists of the estrogen receptor alpha (ER-alpha) signaling pathway in the presence of an antagonist (AID 1259383; calls by dose curve; further: top concentration of the series differs between compounds; nearly all actives have a fitted effect of over 15% in size). The method, boiled down: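 Readout was ERE-driven luciferase luminescence in VM7Luc4E2 cells, which express full-length ER-alpha endogenously. Compounds were tested at 15 concentrations for 22hr alongside 10.0nM ICI-182,780 (final concentration).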

The nature of assay [15]: qHTS assay to identify small molecule agonists of the estrogen receptor alpha (ER-alpha) signaling pathway in the presence of an antagonist - cell viability counter screen (AID 1259386).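 Further: series mostly up to about 92 µM; cells exposed to compounds for 22 h at 37 °C before the viability read; nearly all actives have a fitted effect of over 30% in size.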 The method, boiled down: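 In this counter screen, compound effects on VM7Luc4E2 viability were tested in the presence of the antagonist ICI-182,780 at 10.0nM final. Compounds were dosed at 15 concentrations, exposure lasted 22hr, and the CellTiter-Fluor signal was read.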

Assay [16] addresses Androgen receptor (Homo sapiens) (UniProt P10275). Nature of the assay: qHTS assay to identify small molecule antagonists of the androgen receptor (AR) signaling pathway using the MDA cell line in the presence of 0.5 nM R1881 (AID 1259243). Further: nearly all actives have a fitted effect of over 50% in size. The method, boiled down: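 Antagonist mode quantitative HTS in MDA-kb2 MMTV-luciferase cells, agonist R1881 at 0.5 nM final, 16 hr exposure at 37C and 0% CO2, luminescent detection.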

Assay [17] can be described thus: qHTS assay to identify small molecule agonists of the estrogen receptor beta (ER-beta) signaling pathway - cell viability counter screen (AID 1259380). Further: nearly all actives have a fitted effect of over 30% in size. The method in brief: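 Steps: plate ER-beta-UAS-bla HEK293T cells, rest 6 hr; add compounds in DMSO; incubate 16 hr at 37C, 5% CO2; add FRET substrate 2 hr; add CellTiter-Glo, wait 30 min at room temperature; read luminescence.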

For assay [18], the target named is Androgen receptor (Homo sapiens) (UniProt P10275). Nature of the assay: qHTS assay to identify small molecule agonists of the androgen receptor (AR) signaling pathway in the presence of an antagonist (AID 1259381; calls by dose curve; further: nearly all actives have a fitted effect of over 15% in size). The method, boiled down: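 Reporter-gene luminescence from MDA-kb2 cells exposed 16hr at 37C (0% CO2) to 15-point compound titrations with 3.0uM final nilutamide as AR antagonist.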

Assay [19] in a line: qHTS assay to identify small molecule agonists or antagonists of the thyroid stimulating hormone receptor (TSHR) signaling pathway - wild type cell line counter screen (AID 1259384; calls by dose curve). The method in brief:
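Wild-type HEK293 cells were plated 18 h at 37 C/5% CO2, pin-dosed with compound plus Ro20-1724 medium, held 30 min at room temperature, then given cAMP-d2 and anti-cAMP-cryptate; fluorescence was read after 1 h. Fifteen concentrations, triplicate.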

Assay [20] concerns the target Thyrotropin receptor (Homo sapiens) (UniProt P16473). Nature of the assay: qHTS assay to identify small molecule antagonists of the thyroid stimulating hormone receptor (TSHR) signaling pathway (AID 1259385; calls by dose curve; further: nearly all actives have a fitted effect of over 20% in size). The method, boiled down:
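TSHR-HEK293 cells were plated and held 18 h at 37C/5% CO2, then given compound plus Ro20-1724 and stimulated with TSH at 1.5 ng/mL final. After 30 min at room temperature, cAMP was detected with cAMP-d2/anti-cAMP-cryptate (1 h) by fluorescence.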

Sequence of Thyrotropin receptor (Homo sapiens) (P16473 whole entry, looked up): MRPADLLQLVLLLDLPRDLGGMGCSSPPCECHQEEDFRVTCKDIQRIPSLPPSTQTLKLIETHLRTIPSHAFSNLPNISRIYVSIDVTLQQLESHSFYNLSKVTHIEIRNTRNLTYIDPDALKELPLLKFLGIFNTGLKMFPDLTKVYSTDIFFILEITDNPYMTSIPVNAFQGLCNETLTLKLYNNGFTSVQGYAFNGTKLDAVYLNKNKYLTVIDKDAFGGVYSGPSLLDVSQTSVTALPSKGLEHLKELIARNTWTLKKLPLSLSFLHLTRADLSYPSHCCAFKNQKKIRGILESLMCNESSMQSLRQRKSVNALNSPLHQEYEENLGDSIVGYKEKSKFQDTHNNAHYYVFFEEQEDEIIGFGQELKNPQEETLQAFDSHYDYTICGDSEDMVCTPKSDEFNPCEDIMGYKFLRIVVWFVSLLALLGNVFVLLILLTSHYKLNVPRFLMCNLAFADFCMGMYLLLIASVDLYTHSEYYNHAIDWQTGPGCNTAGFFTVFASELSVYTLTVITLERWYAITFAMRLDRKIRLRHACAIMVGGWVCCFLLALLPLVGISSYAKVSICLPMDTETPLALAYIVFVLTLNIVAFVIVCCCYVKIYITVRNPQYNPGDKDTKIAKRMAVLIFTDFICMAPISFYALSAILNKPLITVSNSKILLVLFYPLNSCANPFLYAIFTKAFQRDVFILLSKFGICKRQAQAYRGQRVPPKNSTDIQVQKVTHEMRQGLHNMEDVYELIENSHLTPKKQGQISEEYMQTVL
Sequence of Androgen receptor (Homo sapiens) (P10275 whole entry, looked up): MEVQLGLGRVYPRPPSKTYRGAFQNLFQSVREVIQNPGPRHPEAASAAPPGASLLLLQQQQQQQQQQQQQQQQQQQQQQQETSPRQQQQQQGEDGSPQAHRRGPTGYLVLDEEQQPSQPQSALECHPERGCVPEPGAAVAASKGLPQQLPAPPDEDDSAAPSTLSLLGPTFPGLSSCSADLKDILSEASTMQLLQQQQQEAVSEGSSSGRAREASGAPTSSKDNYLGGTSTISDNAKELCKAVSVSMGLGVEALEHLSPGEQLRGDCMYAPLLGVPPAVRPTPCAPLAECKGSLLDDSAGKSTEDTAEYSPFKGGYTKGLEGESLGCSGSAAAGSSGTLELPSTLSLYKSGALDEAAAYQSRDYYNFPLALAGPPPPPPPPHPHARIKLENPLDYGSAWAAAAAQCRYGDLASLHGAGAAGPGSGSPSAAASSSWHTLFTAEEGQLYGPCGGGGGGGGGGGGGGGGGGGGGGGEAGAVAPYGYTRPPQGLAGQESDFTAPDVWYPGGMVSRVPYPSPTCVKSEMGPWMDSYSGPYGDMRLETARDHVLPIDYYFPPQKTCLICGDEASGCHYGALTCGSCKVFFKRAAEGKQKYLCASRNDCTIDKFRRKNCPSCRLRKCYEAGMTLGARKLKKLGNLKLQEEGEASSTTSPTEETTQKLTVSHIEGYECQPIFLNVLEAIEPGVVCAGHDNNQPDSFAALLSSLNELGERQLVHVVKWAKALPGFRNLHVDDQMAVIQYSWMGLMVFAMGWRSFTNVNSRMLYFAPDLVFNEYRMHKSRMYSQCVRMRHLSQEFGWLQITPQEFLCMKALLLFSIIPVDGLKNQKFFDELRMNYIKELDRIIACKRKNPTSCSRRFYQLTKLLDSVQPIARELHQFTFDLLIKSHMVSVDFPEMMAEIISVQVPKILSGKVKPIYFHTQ
Sequence of Estrogen receptor (Homo sapiens) (P03372 whole entry, looked up): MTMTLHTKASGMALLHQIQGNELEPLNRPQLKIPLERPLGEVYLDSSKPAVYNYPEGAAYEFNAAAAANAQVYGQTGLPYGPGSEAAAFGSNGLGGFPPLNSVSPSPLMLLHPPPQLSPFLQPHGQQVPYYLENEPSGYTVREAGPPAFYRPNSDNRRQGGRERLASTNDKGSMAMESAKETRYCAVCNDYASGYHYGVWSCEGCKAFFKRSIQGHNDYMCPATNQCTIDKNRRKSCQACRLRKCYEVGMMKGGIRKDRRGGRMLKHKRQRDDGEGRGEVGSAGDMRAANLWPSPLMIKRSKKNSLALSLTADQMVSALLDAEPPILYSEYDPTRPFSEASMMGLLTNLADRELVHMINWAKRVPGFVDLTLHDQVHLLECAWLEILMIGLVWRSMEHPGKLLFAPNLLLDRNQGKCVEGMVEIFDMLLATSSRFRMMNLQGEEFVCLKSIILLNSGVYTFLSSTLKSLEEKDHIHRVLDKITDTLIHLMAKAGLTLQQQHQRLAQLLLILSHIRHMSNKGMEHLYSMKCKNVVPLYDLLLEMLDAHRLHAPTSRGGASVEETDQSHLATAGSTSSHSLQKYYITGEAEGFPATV
Sequence of Estrogen receptor beta (Homo sapiens) (Q92731 whole entry, looked up): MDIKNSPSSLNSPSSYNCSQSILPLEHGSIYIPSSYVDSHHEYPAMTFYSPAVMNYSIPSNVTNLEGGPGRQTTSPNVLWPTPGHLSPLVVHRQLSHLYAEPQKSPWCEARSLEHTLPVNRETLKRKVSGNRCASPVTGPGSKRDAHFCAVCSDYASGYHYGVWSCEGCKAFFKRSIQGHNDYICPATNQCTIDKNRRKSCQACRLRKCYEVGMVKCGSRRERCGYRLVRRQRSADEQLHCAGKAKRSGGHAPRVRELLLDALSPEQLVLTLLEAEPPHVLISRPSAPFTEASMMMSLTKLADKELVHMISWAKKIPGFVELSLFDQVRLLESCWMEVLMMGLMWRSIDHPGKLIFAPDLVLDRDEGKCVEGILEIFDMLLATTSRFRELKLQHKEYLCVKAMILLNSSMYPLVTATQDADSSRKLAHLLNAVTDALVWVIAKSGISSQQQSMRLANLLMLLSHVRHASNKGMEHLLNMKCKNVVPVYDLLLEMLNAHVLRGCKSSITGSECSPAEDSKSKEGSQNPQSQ

On to `CC(=O)[C@H]1CC[C@H]2[C@@H]3CC[C@H]4C[C@H](O)CC[C@]4(C)[C@H]3C(=O)C[C@]12C`, for which the result in assay [1], in [3], in assay [5], in [8] and in assay [10] was inactive. Besides, the Potency entry in assay [2], in assay [4], in assay [6], in assay [7], in [9] and in assay [11] was “inactive” in each case. Further, the Potency entry in assay [12], in [13], in assay [14] and in [15] was “inactive” each time.

Turning to `c1ccc(N2CCNCC2)cc1`, the outcome in assay [1], in assay [5], in assay [8] and in [10] was inactive. For the same compound, the Potency entry in assay [16], in assay [4], in assay [6], in [7], in assay [9] and in [11] was “inactive” each time. Further, the Potency result in assay [12], in [17], in assay [18], in assay [13] and in assay [15] was “inactive” each time.

In the case of `CCCCOC(=O)c1ccccc1C(=O)O`, the result in assay [1], in assay [5], in assay [8] and in assay [10] was inactive. The Potency result in assay [16], in assay [4], in assay [6], in [7], in assay [9] and in assay [11] was “inactive” in each case. The Potency entry in [12], in assay [18], in assay [13], in assay [19], in assay [20] and in [15] was “inactive” each time.

Consider `COC(=O)C1=CCCN(C)C1`, for which the result in assay [1], in [3], in assay [5], in [8] and in [10] was inactive. The Potency entry in assay [2], in [4], in [6], in [7], in [11] and in assay [12] was “inactive” each time. In addition, the Potency entry in assay [17], in assay [13], in assay [14], in assay [19], in assay [20] and in [15] was “inactive” each time.

Regarding `CC1COC2(c3ccccc3Cl)c3cc(Cl)ccc3NC(=O)CN12` (stereo not drawn), the result in [1], in assay [5] and in [8] was inactive. The Potency entry in assay [16], in [6], in assay [7], in assay [12], in assay [18] and in [13] was “inactive” each time. The Potency result in assay [14], in [19], in [20] and in assay [15] was “inactive” throughout. Also, the Potency in [9] is 29.8 µM (active); in assay [11] it was 26.6 µM (active).

As to `COc1cc(OC)nc(NC(=O)NS(=O)(=O)c2ncccc2C(=O)N(C)C)n1`, the result in [1], in assay [5], in assay [8] and in [10] was inactive. The Potency entry in [2], in assay [4], in [6], in assay [7], in assay [9] and in assay [11] was “inactive” in each case. For the same compound, the Potency entry in assay [12], in assay [17], in assay [13], in assay [14], in assay [19] and in assay [20] was “inactive” throughout. Besides, the Potency result in assay [15] was “inactive”.

Turning to `Cc1ncc2n1-c1ccc(Cl)cc1C(c1ccccc1F)=NC2`, the outcome in assay [1], in [3], in [5] and in assay [8] was inactive. Moreover, the Potency in assay [2] was 10.6 µM (active). Further, the Potency entry in [4], in assay [6], in assay [7], in [12], in [17] and in assay [13] was “inactive” in each case. Also, the Potency result in [19] and in assay [15] was “inactive” throughout.
